# High-throughput results deposited in PubChem by The Scripps Research Institute Molecular Screening Center.
# MITF inh – inhibitors of human MITF. 650,000 compounds, 0.91% hits. inhibition, % at 2.6 µM. O75030. AlphaScreen MITF homodimerization, bead proximity signal; in the data active = inhibition above about 50%;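 also: 0% = vehicle wells with protein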
# TEAD-YAP block – TEAD-YAP interaction inhibition | AID 1259422 | 640,000 compounds, 1.4% hits | HEK-TIYL cells, TEAD-Gal4/YAP UAS-luciferase luminescence | inhibition, % at 9.12 µM; in the data active = inhibition above about 32%;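 also: 0% = median of test compound wells and 100% = reference inhibitor wells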
# FBW7 activator – human FBW7 E3 ligase activation, primary screen; AlphaScreen FBW7–phospho-cyclin E peptide binding, activator screen; normalized activity (activation), % at 26.1 µM; 650,000 compounds, 0.13% hits; in the data active = normalized activity above about 1.9%;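 also: purified mutant Fbw7 with reduced substrate affinity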
# Target sequence (Q969H0 whole entry, looked up): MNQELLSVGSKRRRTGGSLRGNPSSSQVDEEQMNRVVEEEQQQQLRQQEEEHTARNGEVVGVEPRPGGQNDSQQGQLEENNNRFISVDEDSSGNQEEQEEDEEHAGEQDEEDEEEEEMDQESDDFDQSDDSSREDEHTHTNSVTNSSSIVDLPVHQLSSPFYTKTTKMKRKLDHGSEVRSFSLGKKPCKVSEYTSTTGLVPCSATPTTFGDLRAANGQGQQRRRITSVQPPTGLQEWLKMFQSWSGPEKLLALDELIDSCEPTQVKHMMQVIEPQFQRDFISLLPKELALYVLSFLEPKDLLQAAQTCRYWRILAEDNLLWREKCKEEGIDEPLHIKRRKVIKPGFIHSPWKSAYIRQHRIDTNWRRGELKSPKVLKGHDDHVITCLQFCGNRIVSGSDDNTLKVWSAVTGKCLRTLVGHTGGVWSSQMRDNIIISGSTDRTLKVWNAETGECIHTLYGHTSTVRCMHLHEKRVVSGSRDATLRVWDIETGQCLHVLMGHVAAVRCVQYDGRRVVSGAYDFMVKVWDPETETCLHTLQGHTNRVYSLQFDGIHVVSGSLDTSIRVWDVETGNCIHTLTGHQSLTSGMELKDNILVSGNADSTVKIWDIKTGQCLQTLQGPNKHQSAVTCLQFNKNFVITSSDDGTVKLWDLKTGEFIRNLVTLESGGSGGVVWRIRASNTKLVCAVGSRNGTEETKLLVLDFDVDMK
# GPR151 activ – activators of human GPR151. Q8TDV0. PathHunter beta-arrestin GPR151 cells, luminescence. activation, % at 11.2 µM. 650,000 compounds, 1% hits. AID 1508602; in the data active = activation above about 4.9%;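 also: 0% = median of compound wells and 100% = cells with positive control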
# The depositor's hits bear a star. Most compounds without a hit are left out; they make up all but 3.5% or so of the library.
SMILES,MITF inh,TEAD-YAP block,FBW7 activator,GPR151 activ
Clc1ccc(-c2c[n+]3c(n2-c2ccccc2)CCC3)cc1,2,12,0,0
CCOC(=O)c1c(Cl)nc(Cl)c(Cl)c1Nc1ccc(OC(F)(F)F)cc1,-13,51*,0,-1
Cc1ccc2nc(Cl)c(C#N)cc2c1,6,-3,0,0
O=c1c(Nc2ccccc2)c(-c2ccc(Cl)cc2)c1=O,9,47*,0,-1
CCOC(=O)N1CCN(c2c(N3CCN(c4ccc(F)cc4)CC3)c(=O)c2=O)CC1,-4,-5,0,-2
O=C(O)c1ccc(N/N=C/c2c[nH]c3ccccc23)cc1,-2,85*,0,-6
Cc1cc(C)c2c(c1)[C@@H]1C=CC[C@@H]1[C@H](c1ccc(C(=O)O)cc1)N2,8,17,0,-1
CC(c1nccs1)N(C)Cc1c(C(=O)N2CCCC2)nc2sccn12 (stereo not given),-16,-1,0,-1
Cc1noc(C)c1S(=O)(=O)N1CCN(Cc2nc(C(C)(C)C)cs2)CC1,0,0,0,2
CN(Cc1ccccc1)c1ccnc2c(-c3cccc(CO)c3)cnn12,-18,76*,0,0
C=CCN1/C(=C/C(=C/c2sc3ccccc3[n+]2CC=C)CC)Sc2ccccc21,52*,83*,0,4
Cc1ccc2nc(-c3ccc(O)cc3)[nH]c2c1,9,44*,0,-11
Cc1cc(C)c(NC(=O)C(C)Sc2nc3ccc(NC(=O)c4ccc(Cl)cc4)cc3s2)c(C)c1 (stereo not given),-11,0,0,0
COc1ccc(NC(=O)N(C(C)C)C2CCN(C(C)=O)CC2)c(OC)c1,4,-4,0,1
COc1c(OC(C)=O)ccc(/C=N/NC(=O)COc2c(C)cccc2C)c1[N+](=O)[O-],7,20,0,0
CC(C)(C)n1cc(-c2cnc3ccccc3n2)cn1,9,78*,0,-8
COCCOC(=O)c1ccc(NC(=O)c2ccc(C(C)(C)C)cc2)cc1,1,46*,-1,0
CC(=NC#N)c1c(C(F)(F)F)[nH]n(-c2nc3ccccc3s2)c1=O,2,42*,0,-7
Cc1cc(C)cc(NS(=O)(=O)c2ccc3c4c2CC(=O)N4CC(C)S3)c1 (stereo not given),2,34*,0,0
Cc1ccc(CNC(=O)C2CCN(C(=O)c3ccc(C)cc3)CC2)cc1,3,3,0,-1
CCOc1ccccc1N(C)C(=O)c1nn(-c2ccc(OC)cc2)c(=O)c2ccccc12,3,7,0,0
Cc1ccc2c(c1)C(C)CC(C)(C)N2C(=O)CSc1ncccn1 (stereo not given),18,-21,0,-1
COc1cccc(/C=C2/SC(N3CCCC3)=NC2=O)c1OC,-10,33*,0,1
Cc1ccc(O)c(/C=N/NC(=O)c2ccccn2)c1,57*,-13,-1,-4
c1ccc(Nc2nc(Nc3ccccc3)nc(Oc3ccccc3)n2)cc1,12,7,0,0
SMILES,MITF inh,TEAD-YAP block,FBW7 activator,GPR151 activ
O=C(Nc1ccc2oc(-c3ccccc3Br)nc2c1)c1ccc(Cl)cc1Cl,5,3,0,1
Cc1ccc(OCC(=O)c2cc(C)n(-c3ccccc3)c2C)c([N+](=O)[O-])n1,1,50*,0,0
O=C(CN1CCCc2ccccc21)N1CCCc2c1c(=O)oc1ccc(O)cc21,-4,3,0,1
Clc1cccc(-c2cnn3c(NCc4ccco4)ccnc23)c1,11,18,2.0*,-2
CCNc1cc(C)nc(NCCNC(=O)Nc2cc(Cl)ccc2OC)n1,2,33*,0,-1
CCOc1cc(Br)c(/C=C2/C(=O)N(C)C(=S)N2CC(=O)OC)cc1OC,15,7,1,0
c1ccc2[nH]c(-c3nc4ccccc4o3)nc2c1,10,84*,0,-11
COc1cc2ccccc2cc1C(=O)Nc1ccccc1-c1nc2ccccc2[nH]1,-2,7,2.6*,1
O=C(Nc1ccc2c(c1)OC(F)(F)O2)c1ccc(Cl)c([N+](=O)[O-])c1,10,34*,0,0
CCN(CC)C(=O)C1CCCN(c2nc(NCCN(C(C)C)C(C)C)c3ncn(C(C)C)c3n2)C1 (stereo not given),-6,11,0,2
CCC(C)N(C(=O)c1cccc([N+](=O)[O-])c1)C(C)CC (stereo not given),-76,-2,2.0*,1
Fc1ccccc1-c1cnn2c(N3CCOCC3)ccnc12,-66,64*,0,-5
O=C1c2ccc([N+](=O)[O-])cc2C(=O)N1c1cccc2ccccc12,-6,10,1,-1
